# “And” between values parts separate entries of the source, which are not always exact repeats. Equal entries are not always repeated. Records with an inconclusive call do not appear. The source holds several records for some structures; these can differ, active in one and inactive in another. The source made the active and inactive calls. Calls come from the whole dose curve; as a rule, active = well fitted curve in the direction sought with a large enough effect; inconclusive = small, poorly fitted or top-dose-only effect, or another doubt; inactive = no such curve, though single readings can be large; an effect the other way counts as inactive or inconclusive.
# How the values were obtained:
# [1] = Primary qHTS for inhibitors of nuclear receptor binding SET domain protein 2 (NSD2) in an isogenic RCH-ACV NSD2 p.E1099K mutant (9B) (AID 1645876); details: RCH-ACV NSD2 E1099K (9B) viability, CellTiter-Glo, 72 h; series mostly up to 44.9 µM; note: nearly all actives have a fitted effect of over 70% in size; note: potency is the fitted concentration of half-maximal effect
# [2] = Primary qHTS for inhibitors of nuclear receptor binding SET domain protein 2 (NSD2) in an RCH-ACV wild type WT cells (2C) (AID 1645877); details: RCH-ACV (leukaemia line) NSD2 WT (2C) viability, CellTiter-Glo, 72 h; series mostly up to 44.9 µM; note: nearly all actives have a fitted effect of over 70% in size; note: potency is the fitted concentration of half-maximal effect
# [3] = biological target: Rap guanine nucleotide exchange factor 3 (Homo sapiens) (UniProt O95398); assay: Confirmatory qHTS for antagonist of cAMP-regulated guanine nucleotide exchange factor 3 (EPAC1) (AID 1645880); details: EPAC1 Rap1B-BODIPY-GDP exchange, fluorescence; series mostly up to 115 µM; note: nearly all actives have a fitted effect of over 55% in size
# Sequence of Rap guanine nucleotide exchange factor 3 (Homo sapiens) (O95398 whole entry, looked up): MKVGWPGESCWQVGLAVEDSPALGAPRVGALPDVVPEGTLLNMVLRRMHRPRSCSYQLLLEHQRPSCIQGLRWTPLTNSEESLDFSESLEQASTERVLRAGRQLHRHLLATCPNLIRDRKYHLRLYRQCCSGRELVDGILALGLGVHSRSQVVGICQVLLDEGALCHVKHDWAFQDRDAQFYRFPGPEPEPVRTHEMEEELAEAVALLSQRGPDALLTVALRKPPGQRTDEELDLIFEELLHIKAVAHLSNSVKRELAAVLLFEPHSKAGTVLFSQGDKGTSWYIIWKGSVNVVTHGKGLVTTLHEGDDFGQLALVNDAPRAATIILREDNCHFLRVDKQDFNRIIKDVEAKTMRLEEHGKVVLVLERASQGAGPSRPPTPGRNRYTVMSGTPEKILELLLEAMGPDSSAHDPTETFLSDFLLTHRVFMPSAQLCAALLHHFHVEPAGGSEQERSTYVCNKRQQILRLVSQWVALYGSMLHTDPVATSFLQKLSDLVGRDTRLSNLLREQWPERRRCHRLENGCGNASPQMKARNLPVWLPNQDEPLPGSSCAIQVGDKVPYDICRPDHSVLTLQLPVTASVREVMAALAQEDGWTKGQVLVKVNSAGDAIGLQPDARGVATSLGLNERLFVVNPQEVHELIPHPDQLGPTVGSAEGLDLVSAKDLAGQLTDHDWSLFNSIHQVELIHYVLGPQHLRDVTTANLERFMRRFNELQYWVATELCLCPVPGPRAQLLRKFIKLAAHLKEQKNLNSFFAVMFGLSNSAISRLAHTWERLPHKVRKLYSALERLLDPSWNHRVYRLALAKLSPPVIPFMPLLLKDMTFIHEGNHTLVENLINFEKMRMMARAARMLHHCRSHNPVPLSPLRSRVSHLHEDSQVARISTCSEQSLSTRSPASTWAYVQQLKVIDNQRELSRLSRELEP
# Method in brief: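 Nucleotide exchange uses 100 nM EPAC1, 250 nM RAP1B-BODIPY-GDP and 50 uM GDP, with compounds in a concentration-titration series. After 5 min at room temperature, fluorescence (480 nm ex/540 nm em) is read every 5 min for 30 min. Data are normalized to control ATA and DMSO.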
# [4] = biological target: Rap guanine nucleotide exchange factor 3 (Homo sapiens) (UniProt O95398); assay: Confirmatory qHTS for agonist of cAMP-regulated guanine nucleotide exchange factor 3 (EPAC1) (AID 1645881); details: EPAC1 Rap1B BODIPY-GDP exchange fluorescence, 100% = cAMP control response; series mostly up to 154 µM;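 note: EPAC1 catalysed release of BODIPY-GDP from Rap1B seen as fluorescence loss; nearly all actives have a fitted effect of over 75% in size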
# [5] = biological target: Rap guanine nucleotide exchange factor 4 (Homo sapiens) (UniProt Q8WZA2); assay: Confirmatory qHTS for agonist of cAMP-regulated guanine nucleotide exchange factor 4 (EPAC2) (AID 1645884); details: EPAC2 GEF activity, Rap1B-BODIPY-GDP fluorescence, percent relative to cAMP agonist control; series mostly up to 154 µM;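 note: nucleotide exchange releases bodipy-GDP from Rap1 and this lowers its fluorescence; nearly all actives have a fitted effect of over 65% in size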
# Sequence of Rap guanine nucleotide exchange factor 4 (Homo sapiens) (Q8WZA2 whole entry, looked up): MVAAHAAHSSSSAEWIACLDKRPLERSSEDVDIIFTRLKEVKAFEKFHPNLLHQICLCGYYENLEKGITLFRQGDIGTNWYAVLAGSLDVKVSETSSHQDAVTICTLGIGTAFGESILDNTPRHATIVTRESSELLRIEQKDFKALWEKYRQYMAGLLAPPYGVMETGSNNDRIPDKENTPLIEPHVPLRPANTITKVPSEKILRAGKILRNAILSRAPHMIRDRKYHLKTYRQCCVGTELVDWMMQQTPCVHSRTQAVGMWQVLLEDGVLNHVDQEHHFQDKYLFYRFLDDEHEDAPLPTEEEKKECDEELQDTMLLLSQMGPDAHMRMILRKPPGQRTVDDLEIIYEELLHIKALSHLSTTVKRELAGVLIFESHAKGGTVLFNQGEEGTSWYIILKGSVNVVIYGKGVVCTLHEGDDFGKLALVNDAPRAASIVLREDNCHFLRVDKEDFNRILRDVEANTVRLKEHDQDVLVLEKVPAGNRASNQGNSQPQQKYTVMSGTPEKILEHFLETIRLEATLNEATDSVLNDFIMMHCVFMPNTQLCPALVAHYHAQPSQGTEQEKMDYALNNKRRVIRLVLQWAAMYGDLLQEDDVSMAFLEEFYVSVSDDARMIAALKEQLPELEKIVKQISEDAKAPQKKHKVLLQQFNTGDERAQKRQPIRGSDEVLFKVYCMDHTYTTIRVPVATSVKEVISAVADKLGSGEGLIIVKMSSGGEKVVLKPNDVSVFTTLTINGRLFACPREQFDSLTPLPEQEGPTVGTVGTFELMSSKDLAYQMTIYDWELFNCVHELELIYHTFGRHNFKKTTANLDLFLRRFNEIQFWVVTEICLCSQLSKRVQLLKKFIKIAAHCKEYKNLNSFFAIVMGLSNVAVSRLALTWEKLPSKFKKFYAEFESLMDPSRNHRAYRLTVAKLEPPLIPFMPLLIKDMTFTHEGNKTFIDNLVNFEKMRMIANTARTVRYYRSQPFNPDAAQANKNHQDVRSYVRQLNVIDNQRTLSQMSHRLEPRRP
structure (smiles),measurement,setting,value
CS(=O)(=O)c1ccc(C(=O)Nc2ccc(Cl)c(-c3ccccn3)c2)c(Cl)c1,Potency,[1],inactive
same,Potency,[2],inactive
NC(=O)c1ccc(-c2nc(-c3ccc4c(c3)OCCO4)c(-c3ccccn3)[nH]2)cc1,Potency,[1],inactive
same,Potency,[2],inactive
COc1ccc(C2=N[C@H](c3ccc(Cl)cc3)[C@H](c3ccc(Cl)cc3)N2C(=O)N2CCNC(=O)C2)c(OC(C)C)c1,Potency,[1],18.6 µM (active)
same,Potency,[2],18.6 µM (active)
CC1(C)CNc2cc(NC(=O)c3cccnc3NCc3ccncc3)ccc21,Potency,[1],inactive
same,Potency,[2],inactive
CCC(C)(C)C(=O)O[C@H]1C[C@@H](C)C=C2C=C[C@H](C)[C@H](CC[C@@H]3C[C@@H](O)CC(=O)O3)[C@H]21,Potency,[1],8.33 µM (active)
same,Potency,[2],8.33 µM (active)
Cc1cc(SCc2sc(-c3ccc(C(F)(F)F)cc3)nc2C)ccc1OCC(=O)O,Potency,[1],inactive
same,Potency,[2],inactive
CO[C@@H]1[C@H](N(C)C(=O)c2ccccc2)C[C@H]2O[C@]1(C)n1c3ccccc3c3c4c(c5c6ccccc6n2c5c31)C(=O)NC4,Potency,[1],1.3 µM (active) and 1.05 µM (active)
same,Potency,[2],1.3 µM (active) and 525 nM (active)
CS(=O)(=O)Oc1ccc2c(NC(N)=O)c(C(=O)c3ccc(Cl)cc3Cl)oc2c1,Potency,[1],inactive
same,Potency,[2],inactive
CCc1cc(Nc2nccc(-c3c(-c4ccc(OC)c(C(=O)Nc5c(F)cccc5F)c4)nc4ccccn34)n2)c(OC)cc1N1CCC(N2CCN(S(C)(=O)=O)CC2)CC1,Potency,[2],inactive and 5.9 µM (active)
COCCNCCCn1c(C(=O)CF)c(-c2ccc(C)cc2)c2c(N)ncnc21,Potency,[1],18.6 µM (active)
same,Potency,[2],16.6 µM (active)
CCOc1cc(N2CCC(O)CC2)ccc1Nc1ncc2c(n1)N(C)c1ccccc1C(=O)N2C,Potency,[1],2.35 µM (active)
same,Potency,[2],2.63 µM (active)
COc1ccc2c3n(c(=NC(=O)c4cccnc4)nc2c1OC)CCN3,Potency,[1],0.166 µM (active)
same,Potency,[2],0.186 µM (active)
O=C(c1cc(Cc2n[nH]c(=O)c3ccccc23)ccc1F)N1CCN(C(=O)C2CC2)CC1,Potency,[1],6.61 µM (active)
same,Potency,[2],3.72 µM (active)
CC(C)c1onc(-c2c(Cl)cccc2Cl)c1COc1ccc(/C=C/c2cccc(C(=O)O)c2)c(Cl)c1,Potency,[1],inactive
same,Potency,[2],inactive
CCn1c(-c2nonc2N)nc2cnc(Oc3cccc(NC(=O)c4ccc(OCCN5CCOCC5)cc4)c3)cc21,Potency,[1],3.26 µM (active) and 662 nM (active)
same,Potency,[2],326 nM (active) and 417 nM (active)
Nc1nc2[nH]cc(CCc3ccc(C(=O)N[C@@H](CCC(=O)O)C(=O)O)cc3)c2c(=O)[nH]1,Potency,[1],0.296 µM (active)
same,Potency,[2],0.296 µM (active)
N#CC[C@H](C1CCCC1)n1cc(-c2ncnc3[nH]ccc23)cn1,Potency,[1],16.3 µM (active) and 9.34 µM (active)
same,Potency,[2],18.3 µM (active) and 9.34 µM (active)
NC(=O)C1CCCc2c1[nH]c1ccc(Cl)cc21 (stereo not given),Potency,[1],inactive
same,Potency,[2],inactive
CN(C)c1ccc(C2Nc3ccc4ccccc4c3C3=C2C(=O)CC(C)(C)C3)cc1Br (stereo not given),Potency,[1],inactive
same,Potency,[2],inactive
COc1ccc(CC2=NN3C([C@@H](CCc4ccccc4)[C@@H](C)O)=NC(C)C3C(=O)N2)cc1OC (stereo not given in full),Potency,[2],inactive
O=C1[C@H](Cc2ccc(O)cc2)N2C(=O)CCN(C(=O)NCc3ccccc3)[C@H]2CN1Cc1cccc2ccccc12,Potency,[1],3.72 µM (active)
same,Potency,[2],3.72 µM (active)
CCC(=O)N[C@H]1CC[C@H](C(=O)N(C)c2ccc(-c3nc4ccccc4o3)cc2)C1,Potency,[2],18.6 µM (active)
Cc1cnc(Nc2ccc(OCCN3CCCC3)cc2)nc1Nc1cccc(S(=O)(=O)NC(C)(C)C)c1,Potency,[1],1.83 µM (active) and 2.35 µM (active)
same,Potency,[2],1.83 µM (active) and 1.86 µM (active)
CCn1c(-c2nonc2N)nc2c(C#CC(C)(C)O)ncc(OC[C@H]3CCCNC3)c21,Potency,[1],1.32 µM (active)
same,Potency,[2],1.18 µM (active)
Nc1nc2ccc(OC(F)(F)F)cc2s1,Potency,[1],23.5 µM (active)
same,Potency,[3],inactive
same,outcome,[4],inactive
same,outcome,[5],inactive
Cc1cc(Nc2nc(N[C@@H](C)c3ncc(F)cn3)ncc2Cl)n[nH]1,Potency,[1],2.05 µM (active) and 2.95 µM (active)
same,Potency,[2],2.05 µM (active) and 3.72 µM (active)
COc1c(Cl)cc2c([nH]c3cnccc32)c1NC(=O)c1cccnc1C,Potency,[1],9.34 µM (active)
same,Potency,[2],9.34 µM (active)
Cc1ccnc(NS(=O)(=O)c2ccc(NC(=O)Nc3ccc(S(=O)(=O)Nc4nccc(C)n4)cc3)cc2)n1,Potency,[1],inactive
same,Potency,[2],inactive
